Assay results: PubChem BioAssay (Tox21)
The source made the active and inactive calls. Unless noted, the call rests on the fitted dose curve; in most records, active means well fitted curve in the direction sought with a large enough effect in the repeat runs; inconclusive means weak or mixed curves; inactive means flat fitted curve, though single readings scatter.

Experiments:
[1] = qHTS assay to test for compound auto fluorescence at 535 nm (green) in HEK293 cells (AID 720680); conditions: green autofluorescence 485/535 nm; series mostly up to 46 µM
[2] = qHTS assay to test for compound auto fluorescence at 460 nm (blue) in HEK293 cell free culture (AID 720681); conditions: cell-free medium, autofluorescence 405/460 nm (blue); series mostly up to 46 µM
Outline: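 Blue fluorescence (Ex 405/Em 460 nm, triamterene-equivalent) was read immediately after pin transfer of compound or DMSO into medium (DMEM, 10% FBS) without cells.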

[3] = qHTS assay to test for compound auto fluorescence at 590 nm (red) in HEK293 cell free culture (AID 720683); conditions: cell-free medium autofluorescence, Ex540/Em590 red; series mostly up to 46 µM
Outline: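 Red-channel autofluorescence of compounds in culture medium (DMEM, 10% FBS), no cells, measured at 540/590 nm. Rose Bengal sodium is the reference fluorophore for equivalence.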

[4] = qHTS assay to test for compound auto fluorescence at 590 nm (red) in HepG2 cell free culture (AID 720684); conditions: cell-free medium autofluorescence, red 540/590 nm; series mostly up to 46 µM
Outline: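 Cell-free; medium MEM + 10% FBS; compound or DMSO added by pintool; read Ex 540/Em 590 nm; Rose Bengal sodium as red reference fluorophore.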

[5] = qHTS assay to test for compound auto fluorescence at 460 nm (blue) in HepG2 cell free culture (AID 720685); conditions: Cell-free culture medium, blue autofluorescence 405/460 nm; series mostly up to 46 µM
Outline: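 Cell-free plates of MEM plus 10% FBS received 23 nL compound or DMSO vehicle; blue-channel (405/460 nm) intensity scored against triamterene as reference fluorophore.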

[6] = qHTS assay to test for compound auto fluorescence at 535 nm (green) in HepG2 cell free culture (AID 720686); conditions: Cell-free medium, green autofluorescence 485/535 nm; series mostly up to 46 µM; further: potency means the concentration at half of the fitted maximal effect
[7] = qHTS assay to test for compound auto fluorescence at 460 nm (blue) in HepG2 cells (AID 720687); conditions: autofluorescence 405/460 nm, 1 h; series mostly up to 46 µM
Outline: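 Blue-channel autofluorescence (Ex/Em 405/460 nm, triamterene-equivalent) was measured after 1 hr compound exposure at 37 C, 5% CO2. Cells were HepG2, plated overnight at 37 C in MEM plus 10% FBS.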

[8] = target: Glucocorticoid receptor (Homo sapiens) (UniProt P04150); assay: qHTS assay to identify small molecule agonists of the glucocorticoid receptor (GR) signaling pathway (AID 720691; active means well fitted activation curve with a large enough effect in the signal ratio in the repeat runs, not every such curve was filed as active; inconclusive means weak or mixed curves, or effect the other way; inactive means no such curve, though single readings can be large or run the other way; the % refers to the signal ratio; further: potency means the concentration at half of the fitted maximal effect); conditions: GR-bla HeLa, beta-lactamase reporter ratio, 18 h; activation: at 62.4 µM (top of the series)
Glucocorticoid receptor (Homo sapiens), sequence (P04150 whole entry, looked up): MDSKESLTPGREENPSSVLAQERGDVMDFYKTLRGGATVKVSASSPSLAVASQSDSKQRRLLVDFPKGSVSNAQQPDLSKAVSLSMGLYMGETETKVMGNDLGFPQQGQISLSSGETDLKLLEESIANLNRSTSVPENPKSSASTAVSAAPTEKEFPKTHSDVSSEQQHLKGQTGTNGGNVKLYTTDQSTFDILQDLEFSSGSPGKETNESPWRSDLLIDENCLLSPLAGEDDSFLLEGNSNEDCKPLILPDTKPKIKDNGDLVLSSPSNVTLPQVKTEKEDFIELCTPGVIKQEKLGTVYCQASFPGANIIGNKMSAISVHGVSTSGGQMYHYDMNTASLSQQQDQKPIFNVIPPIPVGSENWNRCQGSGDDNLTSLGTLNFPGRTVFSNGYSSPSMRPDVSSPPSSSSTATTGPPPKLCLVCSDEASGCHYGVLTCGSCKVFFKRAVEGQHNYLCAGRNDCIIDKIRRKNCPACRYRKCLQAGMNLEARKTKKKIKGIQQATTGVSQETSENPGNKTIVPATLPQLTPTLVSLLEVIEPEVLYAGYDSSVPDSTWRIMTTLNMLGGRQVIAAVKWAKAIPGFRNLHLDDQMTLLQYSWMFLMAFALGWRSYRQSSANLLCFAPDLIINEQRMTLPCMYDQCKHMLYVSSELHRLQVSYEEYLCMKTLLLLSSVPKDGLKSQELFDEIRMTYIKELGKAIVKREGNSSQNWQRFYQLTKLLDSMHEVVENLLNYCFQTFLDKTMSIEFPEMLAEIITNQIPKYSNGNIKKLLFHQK
Outline: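 Compounds in DMSO, alongside positive controls, were added to GR-bla HeLa reporter cells and incubated 18 h at 37 C; GRE-driven beta-lactamase was detected by fluorescence after 2 h with FRET substrate at room temperature.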

[9] = target: Glucocorticoid receptor (Homo sapiens) (UniProt P04150); assay: qHTS assay to identify small molecule antagonists of the glucocorticoid receptor (GR) signaling pathway (AID 720692; active means well fitted inhibition curve with a large enough effect in the signal ratio in the repeat runs, not every such curve was filed as active; inconclusive means weak or mixed curves, or effect the other way; inactive means no such curve, though single readings can be large or run the other way; the % refers to the signal ratio; further: potency means the concentration at half of the fitted maximal effect); conditions: GR-bla HeLa, beta-lactamase FRET ratio, dexamethasone-stimulated, 18 h; series mostly up to 58.5 µM
Outline: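 In a 1536-well cell format, compounds were added 4 h after seeding GR-bla HeLa cells, together with dexamethasone at 5 nM final; reporter activity was measured by FRET-substrate fluorescence following 18 h at 37 C.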

[10] = qHTS assay to test for compound auto fluorescence at 535 nm (green) in HEK293 cell free culture (AID 720682); conditions: cell-free medium, green autofluorescence 485/535 nm, hits give high values; series mostly up to 46 µM
Outline: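 Steps: dispense DMEM/10% FBS into empty wells; pin in compound or DMSO; measure fluorescence at 485/535 nm. Values are fluorescein equivalents.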

Measured: Potency
Tags describe the fitted curve by direction and shape or compound fluorescence and quenching.

CNC(=O)OCc1cccc(COC(=O)NC)n1
not listed: [10]
inactive: all other assays above

CO[C@H](C(=O)[C@@H](O)[C@@H](C)O)C1Cc2cc3cc(O[C@H]4C[C@@H](O[C@H]5C[C@@H](O)[C@H](O)[C@@H](C)O5)[C@@H](O)[C@@H](C)O4)c(C)c(O)c3c(O)c2C(=O)[C@H]1O[C@H]1C[C@@H](O[C@H]2C[C@@H](O[C@H]3C[C@](C)(O)[C@H](O)[C@@H](C)O3)[C@H](O)[C@@H](C)O2)[C@H](O)[C@@H](C)O1 (some centres undefined)
not listed: [1] | [8] | [9]
inactive: all other assays above

N[C@H](C(=O)O)[C@@H]1CC(Cl)=NO1
not listed: [8] | [9] | [10]
inactive: all other assays above

C1CCc2nnnn2CC1
not listed: [1] | [8] | [9]
inactive: all other assays above

C=CC1=C(C(=O)O)N2C(=O)[C@@H](NC(=O)/C(=N/OCC(=O)O)c3csc(N)n3)[C@H]2SC1 (stereo in doubt)
not listed: [8] | [9] | [10]
inactive: all other assays above

CC/C(=C(/CC)c1ccc(OP(=O)(O)O)cc1)c1ccc(OP(=O)(O)O)cc1
not listed: [8] | [9] | [10]
inactive: all other assays above

CCCCCCCCOC(=O)c1cc(O)c(O)c(O)c1
not listed: [8] | [9] | [10]
inactive: all other assays above

CC(C)c1ncc([N+](=O)[O-])n1C
not listed: [6] | [7] | [10]
inactive: all other assays above

COc1cc2c(cc1O)CCN[C@]21CS[C@@H]2c3c(OC(C)=O)c(C)c4c(c3[C@H](COC1=O)N1[C@@H]2[C@H]2c3c(cc(C)c(OC)c3O)C[C@@H]([C@@H]1O)N2C)OCO4
not listed: [2] | [8] | [9]
inactive: all other assays above

CCCCCCOC(=O)c1cccnc1
not listed: [7] | [8] | [10]
inactive: all other assays above

O=C1[O][Bi][O]c2ccccc21
inactive: [10]

CC(=O)[C@]1(O)Cc2c(O)c3c(c(O)c2[C@@H](O[C@H]2C[C@H](N)[C@H](O)[C@H](C)O2)C1)C(=O)c1ccccc1C3=O
active: [6] 14.1 µM [fluorescent] | [8] 23.9 µM [inconclusive]
inactive: [2] | [3] | [4] | [5] | [7]

C=CCc1cc(S(=O)(=O)c2ccc(O)c(CC=C)c2)ccc1O
inactive: [2] | [10] | [4] | [5] | [6] | [7]

CC[C@@]1([C@@H]2O[C@@H]([C@H]3O[C@@](O)(CO)[C@H](C)C[C@@H]3C)C[C@@H]2C)CC[C@H]([C@]2(C)CC[C@]3(C[C@H](O)[C@@H](C)[C@@H]([C@@H](C)[C@@H](OC)[C@H](C)C(=O)O)O3)O2)O1 (stereo in doubt)
inactive: [2] | [4] | [5] | [6] | [7]

CC(C)(C)c1ccc2c(S(=O)(=O)O)c(C(C)(C)C)ccc2c1
not listed: [1] | [3] | [8]
inactive: all other assays above

CNCC(=O)N[C@@H](CCCN=C(N)N)C(=O)N[C@H](C(=O)N[C@@H](Cc1ccc(O)cc1)C(=O)N[C@H](C(=O)N[C@@H](Cc1cnc[nH]1)C(=O)N1CCC[C@H]1C(=O)N[C@@H](C)C(=O)O)C(C)C)C(C)C
inactive: [2] | [3] | [4] | [5] | [6] | [9]

COC(=O)C[C@](O)(CCCC(C)(C)O)C(=O)O[C@@H]1C(OC)=CC23CCCN2CCc2cc4c(cc2[C@H]13)OCO4 (some centres undefined)
active: [9] 0.169 µM
not listed: [1] | [8] | [10]
inactive: all other assays above

C=C1C(CCl)(CCl)C2(Cl)C(Cl)C(Cl)C1(Cl)C2(Cl)Cl (centres undefined)
inactive: [2] | [10] | [3] | [4] | [5] | [7]

S=C1NC=NC2N=CNC12 (centres undefined)
not listed: [1] | [8] | [9]
inactive: all other assays above

CCCCCCCCCCCCCCCCC(C(=O)O)C(O)(CC(=O)O)C(=O)O (centres undefined)
inactive: [2] | [10] | [4] | [5] | [6]

C[C@]12O[C@H](C[C@]1(O)CO)n1c3ccccc3c3c4c(c5c6ccccc6n2c5c31)CNC4=O
inactive: [2] | [10] | [3] | [4] | [5] | [7]

CC(=O)O[C@H]1C[C@@H]2CC[C@@H]3[C@H](CC[C@@]4(C)[C@H]3C[C@H]([N+]3(C)CCCCC3)[C@@H]4OC(C)=O)[C@@]2(C)C[C@@H]1[N+]1(C)CCCCC1
not listed: [1] | [6] | [10]
inactive: all other assays above

Cc1cnc(C(=O)O)c[n+]1[O-]
inactive: [2] | [3] | [4] | [5] | [6]

Cc1cn([C@H]2C[C@H](O)[C@@H](CO)O2)c(=O)[nH]c1=O
inactive: [2] | [3] | [4] | [5] | [7] | [9]

CN[C@H](CC(C)C)C(=O)N[C@H]1C(=O)N[C@@H](CC(N)=O)C(=O)N[C@H]2C(=O)N[C@H]3C(=O)N[C@H](C(=O)N[C@@H](C(=O)O)c4cc(O)cc(O)c4-c4cc3ccc4O)[C@H](O)c3ccc(c(Cl)c3)Oc3cc2cc(c3O[C@@H]2O[C@H](CO)[C@@H](O)[C@H](O)[C@H]2O[C@H]2C[C@](C)(N)C(O)[C@H](C)O2)Oc2ccc(cc2Cl)[C@H]1O (some centres undefined)
not listed: [1] | [3] | [10]
inactive: all other assays above

CCCCCCCCCCCCCCCC(=O)OC[C@H](COP(=O)([O-])OCC[N+](C)(C)C)OC(=O)CCCCCCCCCCCCCCC
not listed: [1] | [8]
inactive: all other assays above

O=[N+]([O-])c1ccc(O)c2ncccc12
not listed: [1] | [8] | [9]
inactive: all other assays above

CO[C@H]1C[C@H](O[C@H]2[C@H](C)[C@@H](O[C@@H]3O[C@H](C)C[C@H](N(C)C)[C@H]3O)[C@@H](C)C[C@]3(CO3)C(=O)[C@H](C)[C@@H](O)[C@@H](C)[C@@H](C)OC(=O)[C@@H]2C)O[C@@H](C)[C@@H]1O
not listed: [1]
inactive: all other assays above
